Measurements reported in PubChem BioAssay (NCI).
This is part of a sample that, as a whole, favours compounds with a hit. Of some 83,000 tested, about 20% had one in any assay.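 A percent growth of 40 corresponds to 60% growth inhibition; 0 means no net growth; -100 means all cells died. Active threshold: below 10.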 Calls of active or inactive are those of the source.

Assays:
Assay in all cases: NCI-60 one-dose screen, 48 h (100 = growth as untreated, 0 = no growth, -100 = all killed)
Conditions in all cases: 10 µM unless noted
NCI-H23 lung = tested on: NCI-H23 lung
NCI-H322M lung = tested on: NCI-H322M lung
HOP-62 NSCLC = tested on: HOP-62 NSCLC
NCI-H460 lung = tested on: NCI-H460 lung
HOP-92 NSCLC = tested on: HOP-92 NSCLC
NCI-H522 lung = tested on: NCI-H522 lung
A549/ATCC NSCLC = tested on: A549/ATCC NSCLC
786-0 renal = tested on: 786-0 renal
COLO 205 colon = tested on: COLO 205 colon

Measured: growth

Cc1nc(NC(=O)N2CCC[C@H]2C(N)=O)sc1-c1ccnc(C(C)(C)C(F)(F)F)c1
inactive: NCI-H23 lung 57.9% | HOP-62 NSCLC 49.4% | NCI-H460 lung 24% | NCI-H522 lung 33.6% | A549/ATCC NSCLC 21% | 786-0 renal 59.5% | COLO 205 colon 13.7%
active: NCI-H322M lung 6.7% | HOP-92 NSCLC -4.57%

O=C(Cn1cncn1)Nc1ccc(-c2nc3ccccc3s2)cc1
inactive: NCI-H23 lung 87.5% | NCI-H322M lung 101% | HOP-62 NSCLC 102% | NCI-H460 lung 97% | HOP-92 NSCLC 93.5% | NCI-H522 lung 87.5% | A549/ATCC NSCLC 88.1% | 786-0 renal 95.6% | COLO 205 colon 107%

CC(=O)CC1CCCC1c1ccc2ccccc2c1 (stereo unspecified)
inactive: NCI-H23 lung 96.3% | NCI-H322M lung 96.2% | HOP-62 NSCLC 96.6% | NCI-H460 lung 101% | HOP-92 NSCLC 99.7% | NCI-H522 lung 93.5% | A549/ATCC NSCLC 95.6% | 786-0 renal 101% | COLO 205 colon 99.4%

CCCCCCCC(=O)SCC/C=C/[C@@H]1CC(=O)NCc2nc(co2)C2=N[C@@](C)(CS2)C(=O)N[C@@H](C(C)C)C(=O)O1
active: NCI-H23 lung -2.47% | NCI-H322M lung -18.5% | HOP-62 NSCLC -6.6% | NCI-H460 lung 3.41% | HOP-92 NSCLC -15.5% | NCI-H522 lung -10.2% | A549/ATCC NSCLC -2.81% | COLO 205 colon -41.3%
inactive: 786-0 renal 10.2%

CN1CCN(CC(=O)Nc2ccc(-c3nc4ccccc4s3)cc2)CC1
inactive: NCI-H23 lung 82.2% | NCI-H322M lung 77.9% | HOP-62 NSCLC 87.3% | NCI-H460 lung 84.7% | HOP-92 NSCLC 35.7% | NCI-H522 lung 58.9% | A549/ATCC NSCLC 88.6% | 786-0 renal 78.7% | COLO 205 colon 39.7%

C[C@@]1(C(=O)Nc2ccc(F)nc2)CCCN1c1nc(Nc2cc(C3CC3)[nH]n2)c2cccn2n1
active: HOP-92 NSCLC -45.5% | 786-0 renal 5.48% | COLO 205 colon -49.3%
inactive: NCI-H23 lung 20.5% | NCI-H322M lung 15.3% | HOP-62 NSCLC 11.3% | NCI-H460 lung 14.5% | NCI-H522 lung 40.9% | A549/ATCC NSCLC 21.9%

CN1CCN(c2nc(NCCNc3ccnc4cc(Cl)ccc34)c3ccccc3n2)CC1
inactive: NCI-H23 lung 44.9% | NCI-H322M lung 21.3% | HOP-62 NSCLC 13.7% | NCI-H460 lung 11.6% | HOP-92 NSCLC 53%
active: NCI-H522 lung -20.2% | A549/ATCC NSCLC 1.62% | 786-0 renal -33.3% | COLO 205 colon -62.6%

CSC1=C(N)C(=O)c2[nH]cc(CO)c2C1=N
active: NCI-H23 lung -29.3% | NCI-H322M lung -97.2% | HOP-62 NSCLC -72.1% | NCI-H460 lung -59.2% | HOP-92 NSCLC -71.7% | NCI-H522 lung -43.4% | A549/ATCC NSCLC -57.4% | 786-0 renal -70.1% | COLO 205 colon -77.6%

CCOC(=O)C1=C(C)N=C2Sc3cccc(OC)c3N2[C@H]1c1ccccn1
inactive: NCI-H23 lung 86.9% | HOP-62 NSCLC 80.6% | NCI-H460 lung 105% | HOP-92 NSCLC 93.3% | NCI-H522 lung 81.2% | A549/ATCC NSCLC 94% | 786-0 renal 113% | COLO 205 colon 103%

NC(=O)Nc1cc(-c2cccc(F)c2)sc1C(=O)N[C@H]1CCCNC1
active: NCI-H23 lung -15.3% | NCI-H322M lung -17.8% | HOP-62 NSCLC -39.2% | NCI-H460 lung -21.6% | HOP-92 NSCLC -69.2% | NCI-H522 lung -19.2% | A549/ATCC NSCLC -35.4% | 786-0 renal -82.8% | COLO 205 colon -65.3%

COCc1c(-c2ccc(NC(=O)Nc3cc(C(F)(F)F)ccc3F)c(F)c2)c2c(N)ncnn2c1CN1CCOCC1
active: NCI-H23 lung -53.4% | NCI-H322M lung -17% | HOP-62 NSCLC -58.9% | NCI-H460 lung -47.2% | HOP-92 NSCLC -32.8% | NCI-H522 lung -55.3% | A549/ATCC NSCLC -18.8% | 786-0 renal -43.5%

Cc1ccsc1C(NC(=O)c1ccccc1)c1cc(Cl)c2cccnc2c1O (stereo unspecified)
inactive: NCI-H23 lung 28.1% | NCI-H322M lung 32% | HOP-62 NSCLC 15% | HOP-92 NSCLC 35% | A549/ATCC NSCLC 14.3% | 786-0 renal 18.2% | COLO 205 colon 11.7%
active: NCI-H460 lung 7.44% | NCI-H522 lung 9.39%

CN(C)CCn1c(=O)c2c3cc4c(cc3n(CCN(C)C)c2c2ccc(Cl)cc21)OCO4
inactive: NCI-H23 lung 36.9% | NCI-H322M lung 49.1% | HOP-62 NSCLC 26.3% | NCI-H460 lung 12.7% | HOP-92 NSCLC 65.9% | NCI-H522 lung 44.5% | A549/ATCC NSCLC 31.7% | 786-0 renal 61.1% | COLO 205 colon 27%

Cc1ccc(F)c(NC(=O)Nc2ccc(-c3cccc4[nH]nc(N)c34)cc2)c1
active: NCI-H23 lung 9.14% | HOP-62 NSCLC -7.49% | NCI-H522 lung -23.3% | A549/ATCC NSCLC -50.5% | COLO 205 colon -48.7%
inactive: NCI-H322M lung 21.5% | NCI-H460 lung 10.2% | HOP-92 NSCLC 63.8% | 786-0 renal 36.4%

NC1=Nc2ccccc2N(O)N1
inactive: NCI-H23 lung 102% | NCI-H322M lung 96.8% | HOP-62 NSCLC 80.9% | NCI-H460 lung 110% | HOP-92 NSCLC 107% | NCI-H522 lung 71.7% | A549/ATCC NSCLC 74.3% | 786-0 renal 101% | COLO 205 colon 105%

CC(=O)c1cnc2ccc(-c3cc(Cl)c(O)c(Cl)c3)nc2c1NC1CCC(CN(C)C)CC1 (stereo unspecified)
active: NCI-H23 lung -54.3% [2.5 µM] | NCI-H322M lung -37.7% [2.5 µM] | HOP-62 NSCLC -34.4% [2.5 µM] | NCI-H460 lung -51.8% [2.5 µM] | HOP-92 NSCLC -20.3% [2.5 µM] | NCI-H522 lung -75.5% [2.5 µM] | A549/ATCC NSCLC -8.85% [2.5 µM] | 786-0 renal -48.3% [2.5 µM] | COLO 205 colon -94.2% [2.5 µM]

COc1ccc2c(CCCC(c3ccccc3)c3ccccc3)c3[n+](cc2c1OC)CCc1cc2c(cc1-3)OCO2
inactive: NCI-H322M lung 16.2% | A549/ATCC NSCLC 10.2%
active: NCI-H23 lung -30.1% | HOP-62 NSCLC -9.19% | NCI-H460 lung -53% | HOP-92 NSCLC -40.6% | NCI-H522 lung -21% | 786-0 renal -18.7% | COLO 205 colon -67.8%
